Legend:
Assay in all cases: PBM binding z-score (relative to random genomic background probes); higher = stronger binding; sequences stand for … in GC…GCGATTGACAGCGTAGAATGAAGG
[1] = test system: FXR:RXRa (NR concentration 270 nM, RXRa partner concentration 90 nM)
Outline: (§1)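 Ligand-free nuclear receptor dimers were bound for 1 h to custom Agilent 4×180K protein-binding microarrays. Detection used antibodies against each partner (one per run). Binding z-scores rest on regression-normalized fluorescence, with random background probes as the reference.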

[2] = test system: LXRa:RXRa (NR concentration 270 nM, RXRa partner concentration 90 nM)
Outline: as §1

[3] = test system: LXRa homodimer (NR concentration 270 nM)
Outline: as §1

[4] = test system: LXRb:RXRa (NR concentration 270 nM, RXRa partner concentration 90 nM)
Outline: as §1

[5] = test system: PPARa:RXRa (NR concentration 270 nM, RXRa partner concentration 90 nM)
Outline: as §1

[6] = test system: PPARg:RXRa (NR concentration 180 nM, RXRa partner concentration 90 nM)
Outline: as §1

[7] = test system: PPARg:RXRa 270nM:90nM, anti-RXR (NR concentration 270 nM, RXRa partner concentration 90 nM)
Outline: as §1

[8] = test system: PPARg:RXRa 30nM:10nM, anti-RXR (NR concentration 30 nM, RXRa partner concentration 10 nM)
Outline: as §1

[9] = test system: PPARg:RXRa 90nM:30nM, anti-RXR (NR concentration 90 nM, RXRa partner concentration 30 nM)
Outline: as §1

[10] = test system: PPARg:RXRa DBDmut IVT, anti-RXR (DBD mutation: RXRa K156A/R161A, NR concentration 270 nM, RXRa partner concentration 90 nM)
Outline: as §1

[11] = test system: PPARg:RXRa IVT, anti-PPARg (NR concentration 270 nM, RXRa partner concentration 90 nM)
Outline: as §1

[12] = test system: PPARg homodimer (NR concentration 180 nM)
Outline: as §1

[13] = test system: PXR:RXRa (NR concentration 270 nM, RXRa partner concentration 90 nM)
Outline: as §1

[14] = test system: PXR homodimer (NR concentration 270 nM)
Outline: as §1

[15] = test system: RARa:RXR (NR concentration 270 nM, RXRa partner concentration 90 nM)
Outline: as §1

[16] = test system: RARa homodimer (NR concentration 270 nM)
Outline: as §1

[17] = test system: RARb:RXRa (NR concentration 270 nM, RXRa partner concentration 90 nM)
Outline: as §1

Sequence | PBM binding z-score [1] | PBM binding z-score [2] | PBM binding z-score [3] | PBM binding z-score [4] | PBM binding z-score [5] | PBM binding z-score [6] | PBM binding z-score [7] | PBM binding z-score [8] | PBM binding z-score [9] | PBM binding z-score [10] | PBM binding z-score [11] | PBM binding z-score [12] | PBM binding z-score [13] | PBM binding z-score [14] | PBM binding z-score [15] | PBM binding z-score [16] | PBM binding z-score [17]
CCGAGTAGGTTACGAGGGGGCATTGAGTGCGAAT | 2.26 | 7.11 | 1.25 | 6.12 | 3.55 | 2.61 | 3.24 | 1.03 | 2.58 | 4.78 | 4.42 | 1.95 | 5.05 | 8.74 | 2.91 | 0.485 | 2.02
CTATGTCGGTTAAGGGGGTCATTCAGTTTGAAAG | 4.86 | 5.24 | 4.38 | 6.42 | 5.65 | 5.4 | 6.26 | 3.98 | 5.7 | 4.49 | 5.96 | 6.84 | 5.84 | 8.33 | 5.76 | 4.21 | 3.57
TCCAGTAGGTTACGGGGGCATTCAGGGATGAAGA | 3.09 | 3.47 | 1.18 | 5.7 | 4.68 | 7.15 | 6.28 | 5.22 | 6.53 | 5.86 | 6.84 | 2.22 | 3.68 | 1.9 | 3.51 | 0.616 | 2.97
TCGAGTAGGTGACGGGGGCATTCAGGGATGAAGA | 2.66 | 2.37 | 0.394 | 4.6 | 3.82 | 5.16 | 5.26 | 3.32 | 4.67 | 5.39 | 6.13 | 2.07 | 3.15 | 1.91 | 2.63 | 0.214 | 2.45
CTATGTAGGTTTAGGGGGTCATTCAGTTTGAAAG | 4.33 | 4.71 | 4.34 | 5.97 | 5.41 | 4.01 | 5.15 | 2.66 | 4.77 | 3.47 | 4.95 | 3.1 | 5.4 | 9.15 | 5.1 | 1.56 | 2.93
CCGAGTGGGTTACGAGGGGGCATTCAGTGCGAAT | 2.73 | 6.93 | 0.977 | 5.8 | 3.08 | 1.75 | 2.54 | 0.567 | 1.74 | 3.36 | 3.81 | 1.4 | 4.8 | 5.23 | 2.53 | -0.433 | 1.65
CTATGTAGGTTAAGGGGGTCATTCAGTTTGAAAG | 5.62 | 5.08 | 3.54 | 6.24 | 6.31 | 9 | 7.99 | 6.08 | 8.01 | 7.67 | 7.74 | 3.66 | 6.09 | 11.4 | 5.93 | 1.81 | 3.73
CTATATAGGTTAAGGGGGTCATTCAGTTTGAAAG | 6.35 | 5.57 | 2.95 | 6.48 | 6.33 | 8.85 | 8.04 | 6.09 | 8.09 | 7.39 | 7.38 | 4.56 | 6.35 | 12.1 | 6.42 | 1.99 | 3.91
CCGAGTAGGTTACGAGGGGGCTTTCAGTGCGAAT | 1.47 | 3.54 | 0.44 | 4.05 | 2.66 | 1.29 | 2.7 | 0.558 | 1.82 | 4.79 | 4.3 | 0.789 | 2.01 | 0.241 | 1.55 | -0.415 | 1.41
TCGATTAGGTTACGGGGGCATTCAGGGATGAAGA | 3.28 | 3.73 | 1.5 | 5.59 | 4.45 | 5.21 | 5.33 | 4.89 | 5.46 | 5.15 | 5.84 | 2.49 | 3.63 | 2.83 | 3.51 | 1.32 | 3.28
CCAAGTAGGTTACGAGGGGGCATTCAGTGCGAAT | 3.42 | 7.37 | 1.65 | 6.39 | 4.05 | 4.83 | 4.89 | 2.33 | 3.81 | 6.86 | 6.44 | 2.19 | 5.04 | 6.14 | 3.18 | 1.41 | 2.52
TCGAGTAGGTTACGGGGGCATTCACGGATGAAGA | 2.41 | 2.89 | 0.361 | 4.92 | 4.38 | 5.82 | 6.16 | 3.37 | 5.06 | 5.07 | 6.04 | 2.12 | 3.21 | 1.4 | 3.16 | 0.0892 | 2.51
TCGAGTAGGTTTCGGGGGCATTCAGGGATGAAGA | 2.38 | 2.27 | 0.973 | 4.48 | 2.96 | 1.4 | 2.99 | 2.29 | 2.8 | 2.63 | 3.84 | 1.79 | 2.62 | 2.07 | 2.22 | 0.713 | 1.67
TCGAGTAGGTTACGGGGGCTTTCAGGGATGAAGA | 1.64 | 2.06 | 0.118 | 4.46 | 3.23 | 3.47 | 3.94 | 2.05 | 3.12 | 4.35 | 4.61 | 0.803 | 1.87 | 0.25 | 1.99 | -0.0109 | 1.69
TCGAGTAGGTTACGGGGACATTCAGGGATGAAGA | 0.831 | 0.995 | -0.0512 | 0.999 | 2.4 | 3.19 | 3.06 | 1.81 | 2.27 | 4.18 | 4.72 | 1.95 | 0.696 | -0.0868 | 1.17 | 0.0881 | 1.43
CTATGTAGGTTAAGGGGGTCATTTAGTTTGAAAG | 5.01 | 4.94 | 3.42 | 6.37 | 5.83 | 8.48 | 7.62 | 6.07 | 7.54 | 7.59 | 7.5 | 3.59 | 5.59 | 10.3 | 5.8 | 1.96 | 3.51
CCGAGTAGGGTACGAGGGGGCATTCAGTGCGAAT | 1.83 | 4.84 | 0.674 | 4.44 | 2.53 | 0.709 | 1.58 | 0.0374 | 1.17 | 2.87 | 3.56 | 0.861 | 3.15 | 3.37 | 1.71 | -0.0964 | 1.36
TCGAGTAGGTTACGGGGGCATTCAAGGATGAAGA | 2.72 | 3.01 | 0.487 | 4.72 | 4.27 | 6.08 | 5.8 | 3.65 | 4.94 | 4.93 | 6 | 1.38 | 3.1 | 1.06 | 3.21 | 0.0228 | 2.59
CCGAGTAGGTTACGAGGGGCCATTCAGTGCGAAT | 1.12 | 5.25 | -0.218 | 3.07 | 1.76 | 1.4 | 1.54 | 0.0553 | 0.829 | 4.13 | 3.51 | 0.766 | 2.92 | 1.09 | 1.11 | 0.136 | 1.47
CCGGGTAGGTTACGAGGGGGCATTCAGTGCGAAT | 2.48 | 7.2 | 1.5 | 6.39 | 3.54 | 1.6 | 2.96 | 1.05 | 2.49 | 1.95 | 4.17 | 1.56 | 5 | 4.47 | 3.19 | 0.857 | 2.21
CTATGTAGGCTAAGGGGGTCATTCAGTTTGAAAG | 3.71 | 3.81 | 0.999 | 5.74 | 5.31 | 5.77 | 6.41 | 3.65 | 6.14 | 5.39 | 5.71 | 1.72 | 5.12 | 8.71 | 5.12 | 0.465 | 2.69
TCGAGTATGTTACGGGGGCATTCAGGGATGAAGA | 2.26 | 2.6 | 0.591 | 4.72 | 2.9 | 1.94 | 3.22 | 2.44 | 3.35 | 2.87 | 3.97 | 0.827 | 2.87 | 1.12 | 2.43 | 0.107 | 2.01
TCGAGTAGGTTACGTGGGCATTCAGGGATGAAGA | -0.0639 | 0.328 | -0.386 | 0.112 | 1.25 | 0.953 | 1.36 | 1.14 | 1.11 | 3.11 | 2.65 | -0.0563 | -0.044 | -0.265 | 0.41 | -0.517 | 0.704
CTATGTAGGTTAAGGGGGTCATACAGTTTGAAAG | 5.2 | 5.02 | 1.99 | 6.22 | 6.21 | 8.81 | 8.13 | 6.16 | 8.11 | 7.64 | 7.1 | 3.8 | 5.63 | 8.43 | 5.95 | 2.55 | 3.77
CCGAGTAGGTTACGAGGGGGCATTCCGTGCGAAT | 2.81 | 7.17 | 1.62 | 6.21 | 3.36 | 1.77 | 2.96 | 0.628 | 1.69 | 4.52 | 4.42 | 1.68 | 4.37 | 0.912 | 2.94 | 0.747 | 2
TCGAGTCGGTTACGGGGGCATTCAGGGATGAAGA | 1.7 | 1.82 | 0.317 | 4 | 2.75 | 1.46 | 2.62 | 1.58 | 2.15 | 1.87 | 3.65 | 1.02 | 2.5 | 0.347 | 2.15 | -0.175 | 1.71
TCGAGTAGGTTACGGAGGCATTCAGGGATGAAGA | 0.282 | 0.497 | -0.597 | 0.121 | 1.57 | 1.39 | 1.81 | 1.08 | 1.75 | 3.09 | 3.05 | 0.325 | 0.0271 | -0.388 | 0.547 | -0.666 | 0.731
